# Calls of active or inactive are those of the source.
# Legend:
# [1] = A549 cell viability effects, profiling panel, calcein-AM fluorescence, 48 h, basal (AID 1162); settings: higher = more signal; note: test concentration not given here
# [2] = adipocyte viability effects, profiling panel, cell-based, 3T3-L1 adipocytes, calcein-AM fluorescence, 48 h, basal (AID 1163); settings: 3T3-L1 adipocytes viability, higher = more signal; note: test concentration not given here
# [3] = HepG2 cell viability effects, profiling panel, calcein-AM fluorescence, 48 h, basal (AID 1164); settings: higher = more signal; note: test concentration not given here
# [4] = MM1S cell viability effects, profiling panel, calcein-AM fluorescence, 48 h, basal (AID 1165); settings: higher = more signal;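 note: viability of MM1S multiple myeloma cells under basal unstimulated conditions; test concentration not given here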
# [5] = basal RPMI8226 viability, no added stimulus, profiling panel, cell-based, calcein-AM fluorescence, 48 h, PK04 Diversity Set (AID 1166); settings: RPMI8226 myeloma viability, higher = more signal;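 note: cells grown under basal conditions without added stimulus; test concentration not given here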
# [6] = basal HepG2 mitochondrial membrane potential changes, profiling panel, cell-based, JC-1 fluorescence, 24 h, 100 nL compound (AID 1167); settings: higher = more signal; note: test concentration not given here
# [7] = basal 3T3-L1 adipocyte mitochondrial potential changes, profiling panel, cell-based, JC-1 fluorescence, 3T3-L1 adipocytes, 24 h, 100 nL compound (AID 1168); settings: JC-1 mitochondrial fluorescence, higher = more signal, called active from +8 up or from −8 down; note: test concentration not given here
# [8] = basal RPMI8226 mitochondrial membrane potential changes, profiling panel, cell-based, JC-1 fluorescence, 24 h, 100 nL compound (AID 1169); settings: RPMI8226 myeloma, JC-1 mitochondrial potential fluorescence, higher = more signal; note: test concentration not given here
# [9] = basal MM1S mitochondrial membrane potential changes, profiling panel, cell-based, JC-1 fluorescence, 24 h, 100 nL compound (AID 1170); settings: higher = more signal; note: test concentration not given here
# [10] = A549 lung cancer cell viability effects, profiling panel, resazurin fluorescence, 24 h, PK04 Diversity Set (AID 1171); settings: higher = more signal, called active from +8 up or from −8 down; note: test concentration not given here
# [11] = HepG2 liver cancer cell viability effects, profiling panel, resazurin fluorescence, 24 h, PK04 Diversity Set (AID 1172); settings: higher = more signal; note: test concentration not given here
# [12] = basal S. cerevisiae growth modulation, no modifier, primary screen, OD600, strain BY4716, 24 h, basal condition (AID 1173); settings: OD600, 24 h, higher = more signal, called active from +8 up or from −8 down
# [13] = MM1S myeloma cell viability, profiling panel, resazurin fluorescence, basal, 24 h, PK04 Diversity Set (AID 1174); settings: higher = more signal, called active from +8 up or from −8 down;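 note: MM1S multiple myeloma cell line; test concentration not given here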
# [14] = target: Dihydroorotate dehydrogenase (quinone), mitochondrial (Plasmodium falciparum (isolate 3D7)) (UniProt Q08210); assay: PfDHODH enzyme inhibitors, primary screen, biochemical, C-terminal His tag, absorbance 600 nm (AID 1175); settings: DCIP absorbance 600 nm, higher = more signal, called active from +8 up or from −8 down;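 note: recombinant parasite enzyme with a five histidine tag at its C terminus; test concentration not given here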
# [15] = S. cerevisiae RM11-1a growth modifiers, primary screen, strain RM11-1a, OD600, basal, 24 h (AID 1177); settings: OD600, 24 h, higher = more signal, called active from +8 up or from −8 down;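 note: cultures grown under basal conditions with no added stressor; test concentration not given here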
# [16] = E. coli acrAB mutant growth effects, primary screen, E. coli filamentation inducers, strain DRC39, OD650, 24 h (AID 1178); settings: higher = more signal, called active from +8 up or from −8 down;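 note: growth measured as culture turbidity by optical density at 650 nm; test concentration not given here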
# [17] = E. coli acrAB mutant growth effects, primary screen, E. coli filamentation inducers, strain DRC39, OD650, 48 h (AID 1179);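 note: screen aims at cell division blockers that make cells filament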; settings: E. coli DRC39 delta-acrAB growth, higher = more signal, called active from +8 up or from −8 down
# [18] = RPMI8226 myeloma cell viability, profiling panel, resazurin fluorescence, basal, 24 h, PK04 Diversity Set (AID 1180); settings: higher = more signal;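 note: RPMI8826 multiple myeloma cell line at 5000 cells per well; test concentration not given here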
# [19] = target: E3 ubiquitin-protein ligase XIAP (Homo sapiens) (UniProt P98170); assay: XIAP binders, primary screen, biophysical, small-molecule microarray, fluorescence 635 nm (AID 1181); settings: small-molecule microarray binding, higher = more signal;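 note: score merges 667 nm emission and signal to noise over triplicate slides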
# E3 ubiquitin-protein ligase XIAP (Homo sapiens), sequence (P98170 whole entry, looked up): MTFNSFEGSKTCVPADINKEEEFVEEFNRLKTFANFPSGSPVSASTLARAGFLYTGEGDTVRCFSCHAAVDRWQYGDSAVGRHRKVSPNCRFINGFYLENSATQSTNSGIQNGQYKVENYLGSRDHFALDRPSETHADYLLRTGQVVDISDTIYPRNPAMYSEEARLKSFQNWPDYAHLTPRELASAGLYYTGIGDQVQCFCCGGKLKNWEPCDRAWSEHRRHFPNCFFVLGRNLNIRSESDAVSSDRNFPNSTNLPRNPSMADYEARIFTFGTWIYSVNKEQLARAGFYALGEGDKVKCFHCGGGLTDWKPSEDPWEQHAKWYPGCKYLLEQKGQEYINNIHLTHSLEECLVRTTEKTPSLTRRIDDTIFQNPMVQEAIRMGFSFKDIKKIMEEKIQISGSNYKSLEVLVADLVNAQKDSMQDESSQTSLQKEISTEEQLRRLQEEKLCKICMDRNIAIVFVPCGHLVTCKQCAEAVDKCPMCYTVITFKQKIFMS
# Dihydroorotate dehydrogenase (quinone), mitochondrial (Plasmodium falciparum (isolate 3D7)), sequence (Q08210 whole entry, looked up): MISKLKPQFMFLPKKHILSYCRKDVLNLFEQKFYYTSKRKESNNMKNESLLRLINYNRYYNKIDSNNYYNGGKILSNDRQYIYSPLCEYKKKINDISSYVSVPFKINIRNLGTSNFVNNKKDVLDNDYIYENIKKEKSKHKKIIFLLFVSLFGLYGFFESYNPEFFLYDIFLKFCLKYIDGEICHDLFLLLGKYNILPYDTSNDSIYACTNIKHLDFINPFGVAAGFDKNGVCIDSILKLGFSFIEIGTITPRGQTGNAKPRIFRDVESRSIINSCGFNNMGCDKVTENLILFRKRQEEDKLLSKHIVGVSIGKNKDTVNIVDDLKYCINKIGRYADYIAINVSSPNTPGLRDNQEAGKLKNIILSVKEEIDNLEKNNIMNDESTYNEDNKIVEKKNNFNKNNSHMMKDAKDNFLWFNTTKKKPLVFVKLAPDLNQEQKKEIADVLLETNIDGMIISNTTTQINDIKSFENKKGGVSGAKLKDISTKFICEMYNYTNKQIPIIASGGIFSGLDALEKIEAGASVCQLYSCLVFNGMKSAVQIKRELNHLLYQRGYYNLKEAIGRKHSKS
SMILES,z-score [1],z-score [2],z-score [3],z-score [4],z-score [5],z-score [6],z-score [7],z-score [8],z-score [9],z-score [10],z-score [11],z-score [12],z-score [13],composite z-score [14],z-score [15],z-score [16],z-score [17],z-score [18],composite z-score [19]
[N-]=[N+]=NCc1ccccc1C[C@]1(C(N)=O)N=C(c2ccc(OCCCO)cc2)O[C@H]1c1ccccc1CN=[N+]=[N-],-0.633,1.76,-1.35,-2.19,-3.71,1.89,0.575 (inactive),-0.937,-0.621,-1.97 (inactive),-0.668,-3.26 (inactive),-1.04 (inactive),-2.42 (inactive),-3.31 (inactive),2.63 (inactive),0.258 (inactive),-1.46,0.0685
CO[C@H]1COC(=O)[C@@H](Cc2ccccc2)NC(=O)[C@@H](C)COC(=O)CC=C[C@@H]1C,0.899,0.172,0.662,0.221,0.373,0.606,0.0117 (inactive),0.175,0.662,1.2 (inactive),0.344,-1.14 (inactive),1.1 (inactive),0.0602 (inactive),-0.213 (inactive),1.24 (inactive),0.639 (inactive),0.763,0.785
CCN1C(C)=C(C(=O)OC)[C@@H](c2ccccc2)N2C(=O)[C@@]3(C(=O)OC)O[C@@]12[C@@H]1C(=O)N(C)C(=O)[C@@H]13,0.0516,0.59,-0.616,-1.51,0.68,0.684,1.15 (inactive),0.644,-0.196,0.363 (inactive),0.976,-0.684 (inactive),0.947 (inactive),1.18 (inactive),0.335 (inactive),-0.234 (inactive),-0.992 (inactive),1.09,-0.0454
CCC(=O)[C@]12O[C@@]3([C@@H]4C(=O)OCC[C@@H]41)N(CC)C(C)=C(C(=O)OC)[C@@H](c1ccccc1)N3C2=O,0.569,1.77,0.0496,-0.868,-1.8,0.684,0.112 (inactive),-0.537,0.541,-0.257 (inactive),0.121,-2.81 (inactive),-0.01 (inactive),-0.191 (inactive),-0.805 (inactive),-0.772 (inactive),0.09 (inactive),0.74,0.0178
COc1ccc([Si](C)(C)[C@H]2[C@H](CC(=O)N3Cc4ccccc4C[C@H]3CO)O[C@@]3(C(=O)N(Cc4cccc(N5CCOC5=O)c4)c4ccccc43)[C@@H]2C)cc1,0.443,0.373,-0.632,-0.913,-0.727,1.31,0.405 (inactive),-1.1,-0.223,-0.399 (inactive),-0.341,-2.22 (inactive),-1.71 (inactive),-0.135 (inactive),0.446 (inactive),1.63 (inactive),0.856 (inactive),-1.75,0.22
CCN1C(C)=C(C(=O)OC)[C@@H](c2ccccc2)N2C(=O)[C@@]3(C(=O)OC)O[C@@]12[C@@H]1C(=O)N(c2ccccc2)C(=O)[C@@H]13,0.0365,1.67,-0.805,0.871,-0.892,0.564,1.17 (inactive),1.22,0.0907,0.677 (inactive),0.392,-1.07 (inactive),0.839 (inactive),0.295 (inactive),-0.85 (inactive),-0.631 (inactive),-0.21 (inactive),1.21,-0.18
C[C@@H]1NC(=O)CC=C[C@@H](C)[C@@H]2C=C[C@H](O)[C@@H](COC(=O)[C@H](C)NC(=O)CC=C[C@@H](C)[C@@H]3C=C[C@H](O)[C@@H](COC1=O)O3)O2,0.362,1.59,-0.195,0.188,-1.38,1.1,0.863 (inactive),0.21,0.665,-0.756 (inactive),-0.0969,-2.21 (inactive),0.668 (inactive),0.633 (inactive),-1.76 (inactive),0.953 (inactive),0.264 (inactive),0.526,-0.135
C=CCC(OC(C)=O)[C@@H]1[C@@H](N(Cc2cc3ccccc3o2)C(=O)c2ccc(C)cc2)c2cc(OCCCO)ccc2N1C(=O)c1ccc2ccccc2n1 (stereo partly specified),2.73,0.362,1.54,0.906,1.09,2.46,1.5 (inactive),0.648,1.19,1.66 (inactive),1.8,-0.934 (inactive),1.37 (inactive),0.309 (inactive),-0.0157 (inactive),1.74 (inactive),1.42 (inactive),0.585,0.437
COc1cc([C@@H]2N[C@H](C(=O)O)Cc3c2[nH]c2ccccc32)cc(OC)c1OC,0.937,1.05,-0.793,-0.0434,0.407,-0.737,-0.135 (inactive),-0.663,0.639,0.455 (inactive),0.384,-0.61 (inactive),1.39 (inactive),-1.7 (inactive),-0.8 (inactive),-0.105 (inactive),0.197 (inactive),1.03,-0.227
CO[C@H]1COC(=O)CC=C[C@H](C)COC(=O)[C@@H](OCc2ccccc2)C=C[C@@H]1C,-0.696,-0.886,0.806,0.178,-1.73,0.96,0.877 (inactive),0.103,0.398,0.0283 (inactive),-0.103,-0.348 (inactive),1.46 (inactive),-2.5 (inactive),-1.22 (inactive),0.566 (inactive),0.171 (inactive),0.627,-0.22
CO[C@H]1COC(=O)[C@@H](OCc2ccccc2)C=C[C@H](C)[C@@H](OC)COC(=O)[C@H](OCc2ccccc2)C=C[C@@H]1C,0.665,1.21,1.45,0.301,0.0913,1.6,0.382 (inactive),-0.262,2.82,1.76 (inactive),1.12,-2.2 (inactive),1.6 (inactive),-1.11 (inactive),-3.47 (inactive),0.422 (inactive),-0.97 (inactive),0.193,-0.148
CC(C)N1CC=CC23O[C@@H]4/C=C\CCCOC(=O)C4[C@H]2C(=O)N(CCO)[C@@H]3C1=O (stereo partly specified),1.63,0.472,0.499,1.37,0.629,1.42,2.1 (inactive),-0.442,0.776,1.39 (inactive),1.09,-1.71 (inactive),0.998 (inactive),-1.71 (inactive),-2.54 (inactive),2.2 (inactive),2.25 (inactive),0.855,-0.16
CC(=O)NCCCC[C@@H]1NC(=O)[C@@H]2C[C@H](C(=O)NCCCCCCN(C)C)[C@H](c3ccc(O)cc3)N2C1=O,-0.378,1.28,-1.04,-0.365,0.495,1.43,0.957 (inactive),0.641,0.925,0.318 (inactive),0.478,-0.574 (inactive),1.12 (inactive),0.266 (inactive),0.662 (inactive),0.325 (inactive),0.249 (inactive),0.912,0.103
CO[C@]12C=C(Br)[C@@H](C[C@@H]1c1ccccc1)[C@@]1(CO1)C2=O,-1.08,1.18,-1.08,-2.34,-1.62,-0.143,1.12 (inactive),-0.376,0.0484,-0.446 (inactive),0.418,-5.19 (inactive),0.0036 (inactive),1.03 (inactive),-0.123 (inactive),2.39 (inactive),1.29 (inactive),0.63,-0.142
O=C(NCC(O)CO)[C@]1(Cc2ccccc2)N=C(c2ccc(OCCCO)cc2)O[C@@H]1c1ccccc1 (stereo partly specified),-0.798,1.91,-2.22,-1.26,-1.08,-1.81,1.03 (inactive),0.159,0.245,0.519 (inactive),0.206,-3.32 (inactive),1.71 (inactive),0.287 (inactive),-0.989 (inactive),2.22 (inactive),0.235 (inactive),0.761,0.0251
C=CCNC(=O)[C@H]1[C@@H]2C(=O)O[C@@H](c3ccccc3)[C@@H](c3ccccc3)N2[C@@H](c2ccc(O)cc2)[C@]12C(=O)Nc1ccc(C#CCNC(N)=O)cc12,0.294,0.57,-0.348,-0.778,-0.144,-0.0995,-0.0287 (inactive),0.424,0.716,0.999 (inactive),0.435,-0.558 (inactive),0.476 (inactive),-0.438 (inactive),-0.381 (inactive),0.574 (inactive),0.771 (inactive),0.917,0.0223
C=C(CCCC)C(=O)CC[C@@H](OC(=O)c1cccnc1)c1cccc(OCCO)c1,1.17,0.977,-0.865,-3.38,-2.93,0.558,0.645 (inactive),-0.721,-1.68,0.468 (inactive),0.147,-1.41 (inactive),-4.18 (inactive),-1.57 (inactive),0.0831 (inactive),1.24 (inactive),0.543 (inactive),-4.13,-0.104
CO[C@@H]1COC(=O)[C@@H]2CCCN2C(=O)CC=C[C@@H](C)[C@H](OC)COC(=O)[C@@H]2CCCN2C(=O)CC=C[C@H]1C,0.798,0.185,1.21,0.283,0.142,-0.123,1.15 (inactive),-0.695,2.22,1.82 (inactive),0.929,-1.45 (inactive),1.31 (inactive),0.319 (inactive),-0.553 (inactive),1.65 (inactive),0.987 (inactive),0.0475,-0.02
C=C(/C(=C/C[C@@H](OC(=O)c1ccncc1)c1ccc(CO)o1)c1cnc2ccccc2c1)C(C)C,0.755,1.61,-0.993,-1.24,0.13,-0.75,0.03 (inactive),0.0616,0.627,0.382 (inactive),0.0389,-2.58 (inactive),0.558 (inactive),-6.53 (inactive),-0.475 (inactive),1.4 (inactive),0.811 (inactive),1.17,0.374
